# Records with an inconclusive call do not appear. Activity calls are given as the source filed them. Rule for the calls, unless noted: active = hit-call score of the fitted dose curve at least 0.9, where 1 is the maximum; inconclusive = response in the unintended direction; inactive = score below 0.9.
# Assays:
# [1] = tested on: Brachyury (BRA) Protein Expression, Deisenroth Lab, TBXT (gene 6862); assay: CCTE_Deisenroth_DEVTOX-GLR_legacy_Bra: (Legacy) CCTE's DevTox GLR-Endo Assay Evaluation of Brachyury (BRA) Protein Expression, Deisenroth Lab (AID 2284329; active = hit-call score of the fitted dose curve at least 0.9, where 1 is the maximum; inactive = score below 0.9)
# How it was run: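 RUES2-GLR human pluripotent cells are differentiated for 48 h and receive two chemical exposures 24 h apart, at 10 concentrations from 1 nM to 200 uM. Cells are fixed, nuclei stained and imaged. Bra+ cells are those with mean Bra intensity over 5x BMAD above the pluripotent control median, expressed as a percentage of cell count, after subtracting the 0.2% DMSO control median.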
# [2] = tested on: SRY-box transcription factor 17 (SOX17) Protein Expression, Deisenroth Lab, SOX17 (gene 64321); assay: CCTE_Deisenroth_DEVTOX-GLR_legacy_Sox17: (Legacy) CCTE's DevTox GLR-Endo Assay Evaluation of SRY-box transcription factor 17 (SOX17) Protein Expression, Deisenroth Lab (AID 2284341; active = hit-call score of the fitted dose curve at least 0.9, where 1 is the maximum; inactive = score below 0.9); details: actives raise or lower the signal
# How it was run: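 RUES2-GLR human pluripotent cells differentiated toward endoderm for 48 h, dosed twice at 24 h intervals (1 nM–200 uM, 10 points). Imaging gives % SOX17+ cells (intensity >5x BMAD above pluripotent control median); bidirectional fit versus 0.2% DMSO.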
# [3] = tested on: SRY-box transcription factor 2 (SOX2) Protein Expression, Deisenroth Lab, SOX2 (gene 6657); assay: CCTE_Deisenroth_DEVTOX-GLR_legacy_Sox2: (Legacy) CCTE's DevTox GLR-Endo Assay Evaluation of SRY-box transcription factor 2 (SOX2) Protein Expression, Deisenroth Lab (AID 2284346; active = hit-call score of the fitted dose curve at least 0.9, where 1 is the maximum; inactive = score below 0.9)
# How it was run: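 RUES2-GLR human pluripotent cells were differentiated for 48 h with two chemical doses 24 h apart, over 1 nM-200 uM. Sox2+ cells were those above 5x BMAD of the endoderm-control median; percent Sox2+ minus the 0.2% DMSO median was used, from n=4 replicates.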
# [4] = tested on: Brachyury (BRA) Protein Expression, TBXT (gene 6862); assay: CCTE_Deisenroth_DEVTOX-GLR_Endo_BRA: CCTE's DevTox GLR-Endo Assay Evaluation of Brachyury (BRA) Protein Expression, Deisenroth Lab (AID 2284417; active = hit-call score of the fitted dose curve at least 0.9, where 1 is the maximum; inactive = score below 0.9)
# How it was run: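 RUES2-GLR pluripotent cells differentiated 48 h with two chemical exposures 24 h apart, 10-point range 1 nM - 200 uM. Percentage of BRA+ cells per total count by high-content imaging, minus 0.2% DMSO control.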
# [5] = CCTE_Deisenroth_DEVTOX-GLR_Endo_CellCount: Viability Assessment in CCTE's DevTox GLR-Endo Assay, Deisenroth Lab (AID 2284420; active = hit-call score of the fitted dose curve at least 0.9, where 1 is the maximum; inactive = score below 0.9)
# How it was run: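 Human pluripotent RUES2-GLR line; 24 h pre-seed; 48 h endoderm-directed differentiation; 2 doses, q24h; 10 conc., 1 nM - 200 uM; fix + nuclear dye; 5 fields/well imaged; readout = nuclei count, % change vs 0.2% DMSO; n=4.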
# [6] = tested on: SRY-box transcription factor 17 (SOX17) Protein Expression, Deisenroth Lab, SOX17 (gene 64321); assay: CCTE_Deisenroth_DEVTOX-GLR_Pluri_SOX17: CCTE's DevTox GLR-Pluri Assay Evaluation of SRY-box transcription factor 17 (SOX17) Protein Expression, Deisenroth Lab (AID 2284427)
# How it was run: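 Human RUES2-GLR pluripotent line; 24 h seeding, 48 h defined-media differentiation, 2 doses q24h, 10 conc 1 nM - 200 uM. Fix, nuclear stain, image 5 fields/well. Endpoint = %SOX17+ minus 0.2% DMSO; n=4.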
# [7] = tested on: SRY-box transcription factor 2 (SOX2) Protein Expression, Deisenroth Lab, SOX2 (gene 6657); assay: CCTE_Deisenroth_DEVTOX-GLR_Pluri_SOX2: CCTE's DevTox GLR-Pluri Assay Evaluation of SRY-box transcription factor 2 (SOX2) Protein Expression, Deisenroth Lab (AID 2284428; active = hit-call score of the fitted dose curve at least 0.9, where 1 is the maximum; inactive = score below 0.9)
# How it was run: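 Steps: seed RUES2-GLR cells for 24 h; start 48 h differentiation in defined media; dose test chemicals at 0 and 24 h (1 nM–200 uM); fix, stain nuclei, image; compute SOX2+ percentage against 0.2% DMSO wells.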
# [8] = tested on: Brachyury (BRA) Protein Expression, Deisenroth Lab, TBXT (gene 6862); assay: CCTE_Deisenroth_DEVTOX-GLR_Pluri_BRA: CCTE's DevTox GLR-Pluri Assay Evaluation of Brachyury (BRA) Protein Expression, Deisenroth Lab (AID 2284429)
# How it was run: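 RUES2-GLR human pluripotent cells differentiated 48 hours with two chemical exposures 24 hours apart, 10-point series 1 nM–200 uM. Fixed, nuclear-stained, imaged; endpoint is percent BRA+ cells minus 0.2% DMSO control.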
# [9] = CCTE_Deisenroth_DEVTOX-GLR_Pluri_CellCount: Viability Assessment in CCTE's DevTox GLR-Pluri Assay Evaluation of Total Cell Counts, Deisenroth Lab (AID 2284430; active = hit-call score of the fitted dose curve at least 0.9, where 1 is the maximum; inactive = score below 0.9)
# How it was run: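 RUES2-GLR human pluripotent cells, seeded 24 h, then differentiated 48 h with two chemical exposures 24 h apart; 10-point series 1 nM - 200 uM. Fixed, nuclear-stained, imaged (5 fields/well); nuclei count as % change vs 0.2% DMSO.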
# [10] = TOX21_p53_BLA_p2_viability: Viability Assessment in the Tox21 HCT-116 p53 Agonism Beta-lactamase Assay, Phase 2 (AID 2283591);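 note: compound exposure lasted 16 h at 37 °C; actives lower the ATP signal meaning cytotoxicity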
# How it was run: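 HCT116 p53-bla cells, 4000/well, dosed after 5 h plating (217-fold dilution of DMSO stocks) and incubated 16 h at 37C. Viability taken as cellular ATP by CellTiter-Glo luminescence after 30 min RT; signal loss marks cytotoxicity.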
# [11] = molecular target: Cellular tumor antigen p53 (Homo sapiens) (UniProt P04637); assay: TOX21_p53_BLA_p3_ratio: Tox21 HCT-116 p53 Agonism Beta-lactamase Assay, Ratio, Phase 3 (AID 2283596)
# Chain of Cellular tumor antigen p53 (Homo sapiens) (P04637 whole entry, looked up): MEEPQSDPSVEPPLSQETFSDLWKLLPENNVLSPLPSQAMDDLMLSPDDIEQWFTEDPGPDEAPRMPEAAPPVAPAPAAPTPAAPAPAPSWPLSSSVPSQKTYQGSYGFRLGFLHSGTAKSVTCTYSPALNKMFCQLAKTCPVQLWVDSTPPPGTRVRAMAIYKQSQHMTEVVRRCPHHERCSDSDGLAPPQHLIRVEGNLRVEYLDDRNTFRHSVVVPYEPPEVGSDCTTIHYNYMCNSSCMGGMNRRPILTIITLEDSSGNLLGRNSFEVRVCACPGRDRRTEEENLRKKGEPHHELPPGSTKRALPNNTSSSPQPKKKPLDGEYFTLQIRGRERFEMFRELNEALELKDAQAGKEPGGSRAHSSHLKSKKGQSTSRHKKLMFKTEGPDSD
# How it was run: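 HCT116 p53-bla cells (4000/well) given compound in DMSO (217-fold dilution) after 5 h, incubated 16 h at 37C. CCF4-AM substrate 2 h at room temperature; 460/530 nm emission ratio, gain fitted against DMSO.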
# [12] = molecular target: Cellular tumor antigen p53 (Homo sapiens) (UniProt P04637); assay: TOX21_p53_BLA_p5_ratio: Tox21 HCT-116 p53 Agonism Beta-lactamase Assay, Ratio, Phase 5 (AID 2283599)
# How it was run: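 HCT-116 p53-bla cells (4000/well) plated 5 h, dosed with compound (217-fold DMSO dilution) for 16 h at 37 C; CCF4-AM substrate 2 h at room temperature. Activity is the 460/530 nm emission ratio (405 nm excitation), fitted in gain-of-signal direction versus DMSO.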
# [13] = TOX21_p53_BLA_p5_viability: Viability Assessment in the Tox21 HCT-116 p53 Agonism Beta-lactamase Assay, Phase 5 (AID 2283600)
# How it was run: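 4000 cells/well; 5 h pre-incubation; DMSO compounds pin-transferred, 217-fold dilution; 16 h, 37C/5% CO2; CCF4-AM 2 h RT; CellTiter-Glo 30 min RT; luminescence.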
# [14] = molecular target: Cellular tumor antigen p53 (Homo sapiens) (UniProt P04637); assay: TOX21_p53_BLA_p4_ratio: Tox21 HCT-116 p53 Agonism Beta-lactamase Assay, Ratio, Phase 4 (AID 2283601)
# How it was run: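 HCT-116 p53 beta-lactamase reporter cells (4000/well) preincubated 5 h, then compound (217-fold dilution of DMSO stock) for 16 h at 37C. CCF4-AM substrate added 2 h at room temperature; 460/530 nm emission ratio fitted upward versus DMSO.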
# [15] = TOX21_p53_BLA_p4_viability: Viability Assessment in the Tox21 HCT-116 p53 Agonism Beta-lactamase Assay, Phase 4 (AID 2283597);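 note: hits lower the luminescence signal meaning cytotoxicity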
# How it was run: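 Cells plated, 5 h pre-incubation; DMSO compounds pinned (217-fold dilution); 16 h, 37C/5% CO2; CCF4-AM 2 h RT; CellTiter-Glo 30 min RT; luminescence read.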
structure (smiles),measurement,setting,value
O=c1[nH]c(=O)n([C@H]2C[C@H](O)[C@@H](CO)O2)cc1Br,AC50,[1],11.7 µM (active)
same,AC50,[2],0.857 µM (active)
same,AC50,[3],14.4 µM (active)
same,AC50,[4],32.8 µM (active)
same,AC50,[5],10.2 µM (active)
same,outcome,[6],inactive
same,AC50,[7],3.42 µM (active)
same,AC50,[8],79.6 µM (active)
same,AC50,[9],23.7 µM (active)
O=C(O)COc1ccc2ccccc2c1,outcome,[10],inactive
same,outcome,[11],inactive
same,outcome,[12],inactive
same,outcome,[13],inactive
same,outcome,[14],inactive
O=C(Cc1cccs1)N[C@@H]1C(=O)N2C(C(=O)[O-])=C(C[n+]3ccccc3)CS[C@H]12,outcome,[10],inactive
same,outcome,[11],inactive
same,outcome,[12],inactive
same,outcome,[13],inactive
same,outcome,[14],inactive
C=C[Si](OC(=C)C)(OC(=C)C)OC(=C)C,outcome,[10],inactive
same,outcome,[11],inactive
same,outcome,[12],inactive
same,outcome,[13],inactive
CC12CC3CC(C)(C1)CC(N)(C3)C2,outcome,[10],inactive
same,outcome,[11],inactive
same,outcome,[15],inactive
same,outcome,[12],inactive
same,outcome,[14],inactive
CCc1cnc(C(=O)O)c(C(=O)O)c1,outcome,[10],inactive
same,outcome,[11],inactive
same,outcome,[12],inactive
same,outcome,[14],inactive

# Reference: PubChem BioAssay (EPA / NIEHS)
